Laboratory results: the supplement of paper PMC4466140

B1: unnamed (peptide)
chain: TPEIPPPLPPKIMVH

Molecular target: AgAbp1
Assay: SPOT peptide array binding signal intensity (averaged, normalized) (arbitrary units (background-subtracted, floor 0; scale differs between SH3 domains)); higher = stronger binding of the SH3 domain to the peptide
How it was run: (§1)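 SH3 domains from four yeast species were expressed as GST fusions in E. coli BL21(DE3) and purified on glutathione Sepharose. Each was incubated at 10 μg/ml overnight at 4°C in TBS-based blocking buffer on cellulose membranes bearing synthetic 15-mer peptides, in which serines replaced cysteines. Bound protein was detected with anti-GST antibody, an HRP anti-mouse secondary and luminol, then imaged and quantified with Genespotter. The binding signal is the normalized, background-subtracted spot intensity averaged over replicates, in arbitrary units that are not the same from one domain to another.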

Row | Binder | SPOT peptide array binding signal intensity
1 | B1 | ≤ 0

Molecular target: AgBbc1
Assay: as above
How it was run: as §1

Row | Binder | SPOT peptide array binding signal intensity
2 | B1 | ≤ 0

Molecular target: AgBem1-D1
Assay: as above
How it was run: as §1

Row | Binder | SPOT peptide array binding signal intensity
3 | B1 | ≤ 0

Molecular target: AgBzz1-D1
Assay: as above
How it was run: as §1

Row | Binder | SPOT peptide array binding signal intensity
4 | B1 | ≤ 0

Molecular target: AgBzz1-D2
Assay: as above
How it was run: as §1

Row | Binder | SPOT peptide array binding signal intensity
5 | B1 | 4.5

Molecular target: AgCyk3
Assay: as above
How it was run: as §1

Row | Binder | SPOT peptide array binding signal intensity
6 | B1 | ≤ 0

Molecular target: AgFus1
Assay: as above
How it was run: as §1

Row | Binder | SPOT peptide array binding signal intensity
7 | B1 | ≤ 0

Molecular target: AgHof1
Assay: as above
How it was run: as §1

Row | Binder | SPOT peptide array binding signal intensity
8 | B1 | 631

Molecular target: AgHse1
Assay: as above
How it was run: as §1

Row | Binder | SPOT peptide array binding signal intensity
9 | B1 | 822

Molecular target: AgLsb1
Assay: as above
How it was run: as §1

Row | Binder | SPOT peptide array binding signal intensity
10 | B1 | ≤ 0

Molecular target: AgLsb4
Assay: as above
How it was run: as §1

Row | Binder | SPOT peptide array binding signal intensity
11 | B1 | 232

Molecular target: AgMyo5
Assay: as above
How it was run: as §1

Row | Binder | SPOT peptide array binding signal intensity
12 | B1 | 496

Molecular target: AgNbp2
Assay: as above
How it was run: as §1

Row | Binder | SPOT peptide array binding signal intensity
13 | B1 | ≤ 0

Molecular target: AgRvs167
Assay: as above
How it was run: as §1

Row | Binder | SPOT peptide array binding signal intensity
14 | B1 | 9.33

Molecular target: AgSho1
Assay: as above
How it was run: as §1

Row | Binder | SPOT peptide array binding signal intensity
15 | B1 | 66

Molecular target: AgSla1-D1-D2
Assay: as above
How it was run: as §1

Row | Binder | SPOT peptide array binding signal intensity
16 | B1 | ≤ 0

Molecular target: AgSla1-D3
Assay: as above
How it was run: as §1

Row | Binder | SPOT peptide array binding signal intensity
17 | B1 | ≤ 0

Molecular target: CaAbp1-D1
Assay: as above
How it was run: as §1

Row | Binder | SPOT peptide array binding signal intensity
18 | B1 | 6.5

Molecular target: CaAbp1-D2
Assay: as above
How it was run: as §1

Row | Binder | SPOT peptide array binding signal intensity
19 | B1 | ≤ 0

Molecular target: CaBbc1
Assay: as above
How it was run: as §1

Row | Binder | SPOT peptide array binding signal intensity
20 | B1 | ≤ 0

Molecular target: CaBem1-D1
Assay: as above
How it was run: as §1

Row | Binder | SPOT peptide array binding signal intensity
21 | B1 | ≤ 0

Molecular target: CaBzz1-D1
Assay: as above
How it was run: as §1

Row | Binder | SPOT peptide array binding signal intensity
22 | B1 | ≤ 0

Molecular target: CaBzz1-D2
Assay: as above
How it was run: as §1

Row | Binder | SPOT peptide array binding signal intensity
23 | B1 | ≤ 0

Molecular target: CaCyk3
Assay: as above
How it was run: as §1

Row | Binder | SPOT peptide array binding signal intensity
24 | B1 | ≤ 0

Molecular target: CaFus1
Assay: as above
How it was run: as §1

Row | Binder | SPOT peptide array binding signal intensity
25 | B1 | 74

Molecular target: CaHof1
Assay: as above
How it was run: as §1

Row | Binder | SPOT peptide array binding signal intensity
26 | B1 | 20.5

Molecular target: CaHse1
Assay: as above
How it was run: as §1

Row | Binder | SPOT peptide array binding signal intensity
27 | B1 | 3420

Molecular target: CaLsb1
Assay: as above
How it was run: as §1

Row | Binder | SPOT peptide array binding signal intensity
28 | B1 | ≤ 0

Molecular target: CaLsb4
Assay: as above
How it was run: as §1

Row | Binder | SPOT peptide array binding signal intensity
29 | B1 | 1090

Molecular target: CaMyo5
Assay: as above
How it was run: as §1

Row | Binder | SPOT peptide array binding signal intensity
30 | B1 | 25.5

Molecular target: CaNbp2
Assay: as above
How it was run: as §1

Row | Binder | SPOT peptide array binding signal intensity
31 | B1 | 9

Molecular target: CaRvs167
Assay: as above
How it was run: as §1

Row | Binder | SPOT peptide array binding signal intensity
32 | B1 | 29.8

Molecular target: CaRvs167-3
Assay: as above
How it was run: as §1

Row | Binder | SPOT peptide array binding signal intensity
33 | B1 | ≤ 0

Molecular target: CaSho1
Assay: as above
How it was run: as §1

Row | Binder | SPOT peptide array binding signal intensity
34 | B1 | 124

Molecular target: CaSla1-D1-D2
Assay: as above
How it was run: as §1

Row | Binder | SPOT peptide array binding signal intensity
35 | B1 | ≤ 0

Molecular target: CaSla1-D3
Assay: as above
How it was run: as §1

Row | Binder | SPOT peptide array binding signal intensity
36 | B1 | ≤ 0

Molecular target: ScAbp1
Assay: as above
How it was run: as §1

Row | Binder | SPOT peptide array binding signal intensity
37 | B1 | ≤ 0

Molecular target: ScBbc1
Assay: as above
How it was run: as §1

Row | Binder | SPOT peptide array binding signal intensity
38 | B1 | ≤ 0

Molecular target: ScBem1-D1
Assay: as above
How it was run: as §1

Row | Binder | SPOT peptide array binding signal intensity
39 | B1 | ≤ 0

Molecular target: ScBzz1-D1
Assay: as above
How it was run: as §1

Row | Binder | SPOT peptide array binding signal intensity
40 | B1 | ≤ 0

Molecular target: ScBzz1-D2
Assay: as above
How it was run: as §1

Row | Binder | SPOT peptide array binding signal intensity
41 | B1 | 11

Molecular target: ScCyk3
Assay: as above
How it was run: as §1

Row | Binder | SPOT peptide array binding signal intensity
42 | B1 | ≤ 0

Molecular target: ScFus1
Assay: as above
How it was run: as §1

Row | Binder | SPOT peptide array binding signal intensity
43 | B1 | ≤ 0

Molecular target: ScHof1
Assay: as above
How it was run: as §1

Row | Binder | SPOT peptide array binding signal intensity
44 | B1 | 722

Molecular target: ScHse1
Assay: as above
How it was run: as §1

Row | Binder | SPOT peptide array binding signal intensity
45 | B1 | ≤ 0

Molecular target: ScLsb1
Assay: as above
How it was run: as §1

Row | Binder | SPOT peptide array binding signal intensity
46 | B1 | 109

Molecular target: ScLsb2
Assay: as above
How it was run: as §1

Row | Binder | SPOT peptide array binding signal intensity
47 | B1 | ≤ 0

Molecular target: ScLsb3
Assay: as above
How it was run: as §1

Row | Binder | SPOT peptide array binding signal intensity
48 | B1 | 6940

Molecular target: ScLsb4
Assay: as above
How it was run: as §1

Row | Binder | SPOT peptide array binding signal intensity
49 | B1 | 376

Molecular target: ScMyo3
Assay: as above
How it was run: as §1

Row | Binder | SPOT peptide array binding signal intensity
50 | B1 | 611

Molecular target: ScMyo5
Assay: as above
How it was run: as §1

Row | Binder | SPOT peptide array binding signal intensity
51 | B1 | 380

Molecular target: ScNbp2
Assay: as above
How it was run: as §1

Row | Binder | SPOT peptide array binding signal intensity
52 | B1 | 2

Molecular target: ScPex13
Assay: as above
How it was run: as §1

Row | Binder | SPOT peptide array binding signal intensity
53 | B1 | 1210

Molecular target: ScRvs167
Assay: as above
How it was run: as §1

Row | Binder | SPOT peptide array binding signal intensity
54 | B1 | 525

Molecular target: ScSho1
Assay: as above
How it was run: as §1

Row | Binder | SPOT peptide array binding signal intensity
55 | B1 | 1610

Molecular target: ScSla1-D1-D2
Assay: as above
How it was run: as §1

Row | Binder | SPOT peptide array binding signal intensity
56 | B1 | ≤ 0

Molecular target: ScSla1-D3
Assay: as above
How it was run: as §1

Row | Binder | SPOT peptide array binding signal intensity
57 | B1 | ≤ 0

Molecular target: SpAbp1-D1
Assay: as above
How it was run: as §1

Row | Binder | SPOT peptide array binding signal intensity
58 | B1 | ≤ 0

Molecular target: SpBbc1
Assay: as above
How it was run: as §1

Row | Binder | SPOT peptide array binding signal intensity
59 | B1 | 0.5

Molecular target: SpBzz1-D1
Assay: as above
How it was run: as §1

Row | Binder | SPOT peptide array binding signal intensity
60 | B1 | 68

Molecular target: SpBzz1-D2
Assay: as above
How it was run: as §1

Row | Binder | SPOT peptide array binding signal intensity
61 | B1 | ≤ 0

Molecular target: SpCyk3
Assay: as above
How it was run: as §1

Row | Binder | SPOT peptide array binding signal intensity
62 | B1 | ≤ 0

Molecular target: SpHof1
Assay: as above
How it was run: as §1

Row | Binder | SPOT peptide array binding signal intensity
63 | B1 | ≤ 0

Molecular target: SpHof1-2
Assay: as above
How it was run: as §1

Row | Binder | SPOT peptide array binding signal intensity
64 | B1 | 0.5

Molecular target: SpHof1-3
Assay: as above
How it was run: as §1

Row | Binder | SPOT peptide array binding signal intensity
65 | B1 | ≤ 0

Molecular target: SpHse1
Assay: as above
How it was run: as §1

Row | Binder | SPOT peptide array binding signal intensity
66 | B1 | 148

Molecular target: SpLsb1
Assay: as above
How it was run: as §1

Row | Binder | SPOT peptide array binding signal intensity
67 | B1 | 463

Molecular target: SpLsb4
Assay: as above
How it was run: as §1

Row | Binder | SPOT peptide array binding signal intensity
68 | B1 | 852

Molecular target: SpMyo1
Assay: as above
How it was run: as §1

Row | Binder | SPOT peptide array binding signal intensity
69 | B1 | 723

Molecular target: SpNbp2
Assay: as above
How it was run: as §1

Row | Binder | SPOT peptide array binding signal intensity
70 | B1 | ≤ 0

Molecular target: SpPex13
Assay: as above
How it was run: as §1

Row | Binder | SPOT peptide array binding signal intensity
71 | B1 | 9

Molecular target: SpRvs167
Assay: as above
How it was run: as §1

Row | Binder | SPOT peptide array binding signal intensity
72 | B1 | 1520

Molecular target: SpSla1-D1-D2
Assay: as above
How it was run: as §1

Row | Binder | SPOT peptide array binding signal intensity
73 | B1 | ≤ 0

Molecular target: SpSla1-D3
Assay: as above
How it was run: as §1

Row | Binder | SPOT peptide array binding signal intensity
74 | B1 | ≤ 0
